# Assay results taken from PubChem BioAssay (NCATS).
# Records with an inconclusive call do not appear. Entries that show only a call come without a potency. Calls of active or inactive are those of the source. Unless noted, calls come from the whole dose curve; as a rule, active = well fitted inhibition curve with a large enough effect; inconclusive = small, poorly fitted or top-dose-only effect; inactive = no such curve, though single readings can be large or run the other way. Residues, ends and D or L forms follow the SMILES beside them. *: point of attachment. Cbz = O=C(OCc1ccccc1)*
# Biological target: Muscarinic acetylcholine receptor M1 (Rattus norvegicus) (UniProt P08482)
# Experiment: qHTS Assay for Antagonists of Acetylcholine Muscarinic M1 Receptor: Kinetic Measurement of Intracellular Calcium Response (AID 943);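 note: Fluo-4 calcium signal as peak divided by basal fluorescence over 4 min; nearly all actives have a fitted effect of over 75% in size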
# Conditions: M1-expressing cells, kinetic intracellular calcium fluorescence; series mostly up to 35.3 µM
# Outline: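 Read-out: peak over basal Fluo-4 fluorescence, kinetic at 1 Hz for 4 min after EC80 carbachol (100 nM final). Rat M1-CHO cells, dye loaded 1 h at 37C, compound added 10 min before agonist.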
# Sequence of Muscarinic acetylcholine receptor M1 (Rattus norvegicus) (P08482 whole entry, looked up): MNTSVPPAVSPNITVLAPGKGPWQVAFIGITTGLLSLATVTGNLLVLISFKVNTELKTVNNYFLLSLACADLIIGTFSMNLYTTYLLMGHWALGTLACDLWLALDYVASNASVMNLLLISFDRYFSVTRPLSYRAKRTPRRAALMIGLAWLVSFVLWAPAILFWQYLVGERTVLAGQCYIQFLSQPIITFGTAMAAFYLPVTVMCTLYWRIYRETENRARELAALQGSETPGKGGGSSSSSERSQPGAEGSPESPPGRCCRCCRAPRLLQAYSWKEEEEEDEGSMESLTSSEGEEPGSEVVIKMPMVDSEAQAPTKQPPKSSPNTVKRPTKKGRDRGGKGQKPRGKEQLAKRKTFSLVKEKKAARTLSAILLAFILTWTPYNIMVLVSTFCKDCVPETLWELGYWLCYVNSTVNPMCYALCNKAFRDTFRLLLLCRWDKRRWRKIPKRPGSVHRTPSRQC
row,SMILES,Potency
1,O=C1Cc2c([nH]c3ccc(Br)cc23)-c2ccccc2N1,inactive
2,O=C(O)Cc1c[nH]c2ccc(O)cc12,inactive
3,N[C@@H](Cc1c[nH]c2ccccc12)C(=O)O,inactive
4,CC(N)=O,inactive
5,O=c1oc(Cl)c(Cl)c2ccccc12,inactive
6,CCCCCCCCCCC/C=C\C(C)(C)/C=C\CCCC(=O)O,inactive
7,Cc1cccc(C(=O)NCN2CCN(c3ccccc3C#N)CC2)c1,inactive
8,N#C/C(=C\c1ccc(O)c(O)c1)C(=O)NCCc1ccccc1,inactive
9,CNC(=O)c1cc2c(cn1)[nH]c1ccccc12,inactive
10,Cc1cc2c(cc1Cl)N(C(=O)Nc1ccnc3ccccc13)CC2,inactive

# Biological target: Muscarinic acetylcholine receptor M1 (Rattus norvegicus) (UniProt P08482)
# Experiment: qHTS Assay for Antagonists of Acetylcholine Muscarinic M1 Receptor: Measurement of IP-One Response (AID 944); note: nearly all actives have a fitted effect of over 75% in size; note: potency is the fitted concentration of half-maximal effect
# Conditions: CHO-M1 cells, IP-One HTRF, antagonist mode; series mostly up to 46.1 µM
# Outline: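 Read-out: HTRF competition between d2-IP1 and Eu-cryptate anti-IP1 antibody, emission 620 and 665 nm. Stimulus was carbachol, EC80 (200 nM), for 30 min in M1-CHO cells (rat receptor), after 10 min compound pre-treatment.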
row,SMILES,Potency
1,COc1ccc(C(=O)NCc2cccnc2)cc1C(=O)NCc1cccnc1,inactive
2,Oc1ccc(Cn2cc[nH]c2=S)cc1,inactive
3,O=C(O)Cc1c[nH]c2ccc(O)cc12,inactive
4,Nc1ncnc2c1ncn2C1CCCC1,inactive
5,N[C@@H](Cc1c[nH]c2ccccc12)C(=O)O,inactive
6,O=S(=O)(c1cccc2c(Cl)cccc12)N1CCCNCC1,inactive
7,CC(N)=O,inactive
8,CCN(CC)CCCCCCCCOC(=O)c1cc(OC)c(OC)c(OC)c1,2820 nM (active)
9,Nc1nc2[nH]c(=O)cnc2c(=O)[nH]1,inactive
10,Nc1ncnc2c1c(-c1ccc(Oc3ccccc3)cc1)cn2C1CCCC1,inactive
11,O=c1oc(Cl)c(Cl)c2ccccc12,inactive
12,CCCCOC(=O)NS(=O)(=O)c1sc(CC(C)C)cc1-c1ccc(Cn2c(CC)nc3c(C)cc(C)nc32)cc1,inactive
13,CCCCCCCCCCC/C=C\C(C)(C)/C=C\CCCC(=O)O,inactive
14,Nn1nnc2ccccc21,inactive
15,CNC(=O)c1cc2c(cn1)[nH]c1ccccc12,inactive
16,S=C(S)N1CCCC1,inactive
17,Cc1cc2c(cc1Cl)N(C(=O)Nc1ccnc3ccccc13)CC2,inactive
18,NC(N)=NC(N)=Nc1cccc(Cl)c1,inactive
19,CN1CCN(c2nc3cc(C(F)(F)F)ccc3n3cccc23)CC1,inactive
20,NCCNS(=O)(=O)c1cccc2c(Cl)cccc12,inactive

# Biological target: Pyruvate kinase (Leishmania mexicana) (UniProt Q27686)
# Experiment: qHTS Validation Assay for Inhibitors of Leishmania Mexicana Pyruvate Kinase (AID 945)
# Conditions: purified L. mexicana pyruvate kinase, enzyme activity, E451W mutant enzyme; series mostly up to 57.5 µM
# Outline: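 Mutant LmPYK (E451W), 0.2 nM, plus 0.5 mM PEP and 0.1 mM ADP in 50 mM imidazole pH 7.2 containing 0.01% Tween 20 and 0.05% BSA. Incubated 1 h at room temperature; luminescence via PKLight, normalized to DMSO.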
# Sequence of Pyruvate kinase (Leishmania mexicana) (Q27686 2-499 E452W): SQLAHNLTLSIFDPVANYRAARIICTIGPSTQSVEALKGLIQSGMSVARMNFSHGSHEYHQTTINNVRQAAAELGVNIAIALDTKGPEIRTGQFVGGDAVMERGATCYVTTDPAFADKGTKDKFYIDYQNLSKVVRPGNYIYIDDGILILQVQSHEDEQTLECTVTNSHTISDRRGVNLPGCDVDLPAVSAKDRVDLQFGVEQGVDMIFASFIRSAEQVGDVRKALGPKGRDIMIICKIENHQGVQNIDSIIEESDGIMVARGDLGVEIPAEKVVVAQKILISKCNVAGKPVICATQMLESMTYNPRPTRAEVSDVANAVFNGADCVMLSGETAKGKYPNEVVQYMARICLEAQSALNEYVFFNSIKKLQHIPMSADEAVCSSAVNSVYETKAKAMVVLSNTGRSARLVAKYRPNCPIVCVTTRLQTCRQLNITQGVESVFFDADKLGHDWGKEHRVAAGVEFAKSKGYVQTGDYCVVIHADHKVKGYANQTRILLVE
row,SMILES,Potency
1,COc1ccc(C(=O)NCc2cccnc2)cc1C(=O)NCc1cccnc1,inactive
2,CC[C@@H]1Cc2cc(O)ccc2C2=C1c1ccc(O)cc1C[C@H]2CC,inactive
3,Oc1ccc(Cn2cc[nH]c2=S)cc1,inactive
4,O=C(O)Cc1c[nH]c2ccc(O)cc12,inactive
5,Nc1ncnc2c1ncn2C1CCCC1,inactive
6,N[C@@H](Cc1c[nH]c2ccccc12)C(=O)O,inactive
7,CC(C)[C@H](NC(=O)OCc1ccccc1)C(=O)N[C@H](C=O)Cc1ccccc1 (Cbz-Val-Phe-aldehyde),inactive
8,CC(C)(C)c1cc(/C=C(\C#N)C(N)=S)cc(C(C)(C)C)c1O,inactive
9,O=S(=O)(c1cccc2c(Cl)cccc12)N1CCCNCC1,inactive
10,N=C(N)c1ccc(N)cc1,inactive
11,CC(N)=O,inactive
12,CCN(CC)CCCCCCCCOC(=O)c1cc(OC)c(OC)c(OC)c1,inactive
13,CCCc1c(-c2ccc(O)cc2)nn(-c2ccc(O)cc2)c1-c1ccc(O)cc1,inactive
14,Nc1nc2[nH]c(=O)cnc2c(=O)[nH]1,inactive
15,Nc1ncnc2c1c(-c1ccc(Oc3ccccc3)cc1)cn2C1CCCC1,inactive
16,O=c1oc(Cl)c(Cl)c2ccccc12,inactive
17,CCCCOC(=O)NS(=O)(=O)c1sc(CC(C)C)cc1-c1ccc(Cn2c(CC)nc3c(C)cc(C)nc32)cc1,inactive
18,CCCCCCCCCCC/C=C\C(C)(C)/C=C\CCCC(=O)O,inactive
19,OC1(c2ccc(Cl)cc2)CCN(Cc2c[nH]c3ccccc23)CC1,inactive
20,Cc1cccc(C(=O)NCN2CCN(c3ccccc3C#N)CC2)c1,inactive
21,COc1ccccc1N1CCN(CCCCNC(=O)c2ccc3ccccc3c2)CC1,inactive
22,O=C(O)Cc1ccc(O)c(O)c1,inactive
23,N#C/C(=C\c1ccc(O)c(O)c1)C(=O)NCCc1ccccc1,inactive
24,Nn1nnc2ccccc21,inactive
25,CC(=O)NNC(=O)N1Cc2ccccc2Oc2ccc(Cl)cc21,inactive
26,S=C(S)N1CCCC1,inactive
27,Cc1cc2c(cc1Cl)N(C(=O)Nc1ccnc3ccccc13)CC2,inactive
28,NC(N)=NC(N)=Nc1cccc(Cl)c1,inactive
29,CN1CCN(c2nc3cc(C(F)(F)F)ccc3n3cccc23)CC1,inactive
30,NCCNS(=O)(=O)c1cccc2c(Cl)cccc12,inactive

# Biological target: Pyruvate kinase PKM (Homo sapiens) (UniProt P14618)
# Experiment: qHTS Assay for Activators of Human Muscle Pyruvate Kinase (AID 954; active = well fitted curve in the direction sought with a large enough effect, not every such curve was filed as active)
# Conditions: purified human muscle pyruvate kinase, luciferase-coupled luminescence, 1 h; series mostly up to 57.5 µM
# Outline: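 Screening used highly purified human pyruvate kinase M2 under submaximal activity, with PEP at its Km and ADP below Km. After an hour at room temperature, ATP was read by luciferase luminescence.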
# Sequence of Pyruvate kinase PKM (Homo sapiens) (P14618 whole entry, looked up): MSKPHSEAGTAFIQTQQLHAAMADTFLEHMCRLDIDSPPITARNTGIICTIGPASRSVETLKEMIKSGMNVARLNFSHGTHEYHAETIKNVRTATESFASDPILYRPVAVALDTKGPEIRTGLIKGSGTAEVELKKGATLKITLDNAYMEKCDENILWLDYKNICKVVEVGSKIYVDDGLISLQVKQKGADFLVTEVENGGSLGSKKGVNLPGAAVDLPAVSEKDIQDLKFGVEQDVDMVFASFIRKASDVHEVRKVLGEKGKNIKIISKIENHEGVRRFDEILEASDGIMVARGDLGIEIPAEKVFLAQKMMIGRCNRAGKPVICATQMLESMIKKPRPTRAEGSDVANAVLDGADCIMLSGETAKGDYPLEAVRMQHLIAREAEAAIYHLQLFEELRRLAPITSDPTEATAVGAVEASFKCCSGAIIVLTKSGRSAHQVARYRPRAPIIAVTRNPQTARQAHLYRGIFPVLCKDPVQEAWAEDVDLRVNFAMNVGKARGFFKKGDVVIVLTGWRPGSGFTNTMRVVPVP
row,SMILES,outcome
1,COc1ccc(C(=O)NCc2cccnc2)cc1C(=O)NCc1cccnc1,inactive
2,CC[C@@H]1Cc2cc(O)ccc2C2=C1c1ccc(O)cc1C[C@H]2CC,inactive
3,Oc1ccc(Cn2cc[nH]c2=S)cc1,inactive
4,O=C1Cc2c([nH]c3ccc(Br)cc23)-c2ccccc2N1,inactive
5,O=C(O)Cc1c[nH]c2ccc(O)cc12,inactive
6,Nc1ncnc2c1ncn2C1CCCC1,inactive
7,N[C@@H](Cc1c[nH]c2ccccc12)C(=O)O,inactive
8,CC(C)[C@H](NC(=O)OCc1ccccc1)C(=O)N[C@H](C=O)Cc1ccccc1 (Cbz-Val-Phe-aldehyde),inactive
9,CC(C)(C)c1cc(/C=C(\C#N)C(N)=S)cc(C(C)(C)C)c1O,inactive
10,O=S(=O)(c1cccc2c(Cl)cccc12)N1CCCNCC1,inactive
11,N=C(N)c1ccc(N)cc1,inactive
12,CC(N)=O,inactive
13,CCN(CC)CCCCCCCCOC(=O)c1cc(OC)c(OC)c(OC)c1,inactive
14,CCCc1c(-c2ccc(O)cc2)nn(-c2ccc(O)cc2)c1-c1ccc(O)cc1,inactive
15,Nc1nc2[nH]c(=O)cnc2c(=O)[nH]1,inactive
16,Nc1ncnc2c1c(-c1ccc(Oc3ccccc3)cc1)cn2C1CCCC1,inactive
17,O=c1oc(Cl)c(Cl)c2ccccc12,inactive

row,SMILES,outcome
1,N#C/C(=C\c1ccc(O)c(O)c1)C(=O)NCCCNC(=O)/C(C#N)=C/c1ccc(O)c(O)c1,inactive
2,CCCCOC(=O)NS(=O)(=O)c1sc(CC(C)C)cc1-c1ccc(Cn2c(CC)nc3c(C)cc(C)nc32)cc1,inactive
3,CCCCCCCCCCC/C=C\C(C)(C)/C=C\CCCC(=O)O,inactive
4,N=C(N)c1ccc(OCCCCCOc2ccc(C(=N)N)cc2)cc1 (tested in a mixture with another compound),inactive
5,OC1(c2ccc(Cl)cc2)CCN(Cc2c[nH]c3ccccc23)CC1,inactive
6,Cc1cccc(C(=O)NCN2CCN(c3ccccc3C#N)CC2)c1,inactive
7,COc1ccccc1N1CCN(CCCCNC(=O)c2ccc3ccccc3c2)CC1,inactive
8,O=C(O)Cc1ccc(O)c(O)c1,inactive
9,N#C/C(=C\c1ccc(O)c(O)c1)C(=O)NCCc1ccccc1,inactive
10,Nn1nnc2ccccc21,inactive
11,CC(=O)NNC(=O)N1Cc2ccccc2Oc2ccc(Cl)cc21,inactive
12,CNC(=O)c1cc2c(cn1)[nH]c1ccccc12,inactive
13,S=C(S)N1CCCC1,inactive
14,Cc1cc2c(cc1Cl)N(C(=O)Nc1ccnc3ccccc13)CC2,inactive
15,NC(N)=NC(N)=Nc1cccc(Cl)c1,inactive
16,CN1CCN(c2nc3cc(C(F)(F)F)ccc3n3cccc23)CC1,inactive
17,NCCNS(=O)(=O)c1cccc2c(Cl)cccc12,inactive
